Data from PubChem BioAssay AID485272 (The Scripps Research Institute Molecular Screening Center, 2010).
Screen size: about 330,000 compounds; about 1,300 (0.39%) were called active.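 How the source made its calls: active means percent inhibition above a cutoff equal to the mean of all tested compounds plus 3 SD (cut at about 15% in these data); inactive means the rest.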 This excerpt belongs to a sample that is enriched for actives.

biological target: Protein-arginine deiminase type-4 (Homo sapiens) (UniProt Q9UM07); test: protein arginine deiminase 4 enzyme blockade – biochemical, fluorescence polarization, 1536-well format, primary screen (AID 485272); conditions: recombinant PAD4, RCA probe fluorescence polarization; at 6.36 µM; stronger effect = higher value;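 further: 0% = PAD4 with RCA probe and DMSO and 100% = probe without PAD4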
Sequence (Q9UM07 whole entry, looked up): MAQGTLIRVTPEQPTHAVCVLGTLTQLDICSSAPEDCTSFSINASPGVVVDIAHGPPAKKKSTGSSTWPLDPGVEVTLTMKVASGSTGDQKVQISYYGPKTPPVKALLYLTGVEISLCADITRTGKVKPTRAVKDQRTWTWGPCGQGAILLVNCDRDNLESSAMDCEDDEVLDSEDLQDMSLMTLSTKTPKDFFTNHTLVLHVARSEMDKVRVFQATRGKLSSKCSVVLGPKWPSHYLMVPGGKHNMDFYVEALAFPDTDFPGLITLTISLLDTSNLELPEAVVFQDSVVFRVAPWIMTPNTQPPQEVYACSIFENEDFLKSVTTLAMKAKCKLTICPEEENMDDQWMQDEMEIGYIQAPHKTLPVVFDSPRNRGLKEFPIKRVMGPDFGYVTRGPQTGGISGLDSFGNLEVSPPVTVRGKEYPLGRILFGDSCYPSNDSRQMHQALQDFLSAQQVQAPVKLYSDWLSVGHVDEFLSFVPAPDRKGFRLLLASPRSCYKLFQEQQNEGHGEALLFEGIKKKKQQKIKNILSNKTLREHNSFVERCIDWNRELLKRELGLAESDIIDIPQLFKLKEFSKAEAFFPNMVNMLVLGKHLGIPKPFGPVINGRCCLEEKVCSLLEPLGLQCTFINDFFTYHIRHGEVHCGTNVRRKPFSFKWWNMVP

inhibition, inactive:
CCOc1ccc(S(=O)(=O)N2CCC(C(=O)NCc3ccccn3)CC2)cc1Cl -2.62%
COc1ccc(CCNS(=O)(=O)c2ccc(Cl)s2)cc1OC -2.69%
CC(=O)c1cccc(-n2nnnc2SCC(=O)NNC(=O)C2CCCCC2)c1 0.09%
COC(=O)C1=C(C)NC(=S)NC1c1ccc(OCC(=O)N2CC(C)OC(C)C2)c(OC)c1 (stereo not drawn) -1.31%
N#CC1=C(N)C(C#N)(C#N)[C@H](c2ccsc2)[C@H]2COCC=C12 -0.34%
COc1ccccc1OCCCCCCN1CCN(C)CC1 -0.69%
O=C1c2oc3ccc(Br)cc3c(=O)c2C(c2cccc(F)c2)N1CCO (stereo not drawn) -4.97%
CCc1ccc2c(c1)C1(NN=C(c3ccccc3)S1)C(=O)N2 (stereo not drawn) -9.11%
COC(=O)CCCC1=CC2=CC(=O)C(C)(OC(=O)c3cccs3)C(=O)C2=CN1c1cccc(C#N)c1 (stereo not drawn) 4.64%
Cc1cc(C)cc(NC(=O)CN2C(=O)c3ccccc3C2=O)c1 4.21%
CCOC(=O)N1CCC(NC(=O)COc2cc(=O)n(C)c3ccccc23)CC1 3.7%
CNC(=S)NNC(=O)c1cccn(Cc2ccccc2)c1=O -2.2%
O=C(NCCc1ccc(F)cc1)c1n[nH]c2ccccc12 -0.12%
COc1cc(OC)cc(C(=O)Nc2ccc(-c3nc4ccccc4o3)c(O)c2)c1 -9.35%
Cc1cc(N=Nc2ccc3ccccc3c2)ccc1O 1.91%
CC(C)C(C)(C#N)NC(=O)CSc1nncn1-c1ccccc1 (stereo not drawn) -0.3%
CCC(CO)Oc1cc(NCc2ccccc2)c2ncn(C3CCCC3)c2c1 (stereo not drawn) -6.94%
N#CCCN(C(=O)COC(=O)C1CCN(c2ccc(C(F)(F)F)cn2)CC1)c1ccc(F)cc1 -2.71%
Cn1c(SCC(=O)Nc2nccs2)nnc1-c1cccnc1 0.78%
CC(C)Oc1ccc(S(=O)(=O)N2CCOCC2)cc1NC(=O)C1CSC2(C)CCC(=O)N12 (stereo not drawn) -1.2%
COC(=O)CCCC1=CC2=CC(=O)C(C)(OC(=O)c3cccs3)C(=O)C2=CN1CC(C)C (stereo not drawn) -1.01%
CCCc1cc(=O)[nH]c(SCC(=O)c2cc(C)n(CCC)c2C)n1 1.34%
C/C(=N\NC(=O)c1ccoc1C)c1ccccc1O -6.31%

inhibition, active:
O=C(NCCCO)c1cc2c([nH]c3ccccc32)c(-c2ccc(F)cc2)n1 35.7%
Oc1ccc(N=Cc2sc3ccccc3c2Cl)cc1 19.9%
O=C(CN1CCCCCC1)Nc1ccc(Br)cc1Br 129%
Clc1ccc(C2=CSC3=Nc4cccc5cccc(c45)N23)cc1 15.1%
Cc1nc(Cl)c2oc3ccccc3c2n1 15.3%
